This passage reports outcome and AC50 results from PubChem BioAssay (EPA / NIEHS).

The nature of assay [1]: ATG_XTT_Cytotoxicity: Cytotoxicity Assessment in the Attagene TRANS-FACTORIAL HepG2 Assay (AID 2283584).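 For AC50: XTT signal for cell number as viability in transfected HepG2 cells; cells exposed to compound for 24 h before reading; active means loss of viability signal versus DMSO baseline.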 In outline: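 Transfect HepG2 with GAL4-UAS reporter units, dose compound, incubate 24 h, then measure viable cell number by XTT. Fit concentration response against DMSO baseline.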
Assay [2] is described as follows: TOX21_p53_BLA_p2_viability: Viability Assessment in the Tox21 HCT-116 p53 Agonism Beta-lactamase Assay, Phase 2 (AID 2283591).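 Note: compound exposure lasted 16 h at 37 °C; actives lower the ATP signal meaning cytotoxicity.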 In outline:
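HCT-116 p53-bla cells (4000/well) rested 5 h at 37C, then received compounds in DMSO (217-fold dilution) for 16 h at 37C, 5% CO2. After the CCF4 read, CellTiter-Glo was added; ATP luminescence was read after 30 min at room temperature.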

For assay [3], the target named is Cellular tumor antigen p53 (Homo sapiens) (UniProt P04637). The experiment in a line: TOX21_p53_BLA_p2_ratio: Tox21 HCT-116 p53 Agonism Beta-lactamase Assay, Ratio, Phase 2 (AID 2283592). In outline: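 Cleaved-to-uncleaved substrate ratio (460 vs 530 nm) measured in HCT116 cells with an inducible beta-lactamase reporter linked to p53 activity. Compounds incubated 16 h at 37C before 2 h room-temperature CCF4-AM loading.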

Assay [4] is described as follows: TOX21_p53_BLA_p3_viability: Viability Assessment in the Tox21 HCT-116 p53 Agonism Beta-lactamase Assay, Phase 3 (AID 2283593).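 Note: cells exposed to compound for 16 h before reading.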 An outline of the steps: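 HCT-116 cells (4000/well) rested 5 h at 37C, then got DMSO compounds by pin tool (217-fold dilution) for 16 h at 37C, 5% CO2. After the bla read, CellTiter-Glo was added and luminescence read at 30 min, room temperature.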

For assay [5], the target named is Cellular tumor antigen p53 (Homo sapiens) (UniProt P04637). The experiment in a line: TOX21_p53_BLA_p3_ratio: Tox21 HCT-116 p53 Agonism Beta-lactamase Assay, Ratio, Phase 3 (AID 2283596). In outline: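 Cells were seeded at 4000/well, rested 5 h at 37C, then dosed with DMSO compound solutions (217-fold dilution) for 16 h. CCF4-AM substrate was loaded for 2 h at room temperature, and the 460/530 nm emission ratio was fitted for gain of signal versus DMSO.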

Assay [6] is described as follows: TOX21_p53_BLA_p4_viability: Viability Assessment in the Tox21 HCT-116 p53 Agonism Beta-lactamase Assay, Phase 4 (AID 2283597).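 Note: hits lower the luminescence signal meaning cytotoxicity.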 An outline of the steps: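 Viability is taken as cellular ATP: after 16 h compound exposure of HCT116 cells and a 2 h room-temperature CCF4-AM substrate step, CellTiter-Glo reagent is added and luminescence is measured 30 min later.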
For assay [7], the target named is Cellular tumor antigen p53 (Homo sapiens) (UniProt P04637). The experiment in a line: TOX21_p53_BLA_p5_ratio: Tox21 HCT-116 p53 Agonism Beta-lactamase Assay, Ratio, Phase 5 (AID 2283599). An outline of the steps:
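HCT-116 cells carrying a p53-inducible beta-lactamase reporter were seeded at 4000 cells/well and dosed after 5 h with compound in DMSO (217-fold dilution). After 16 h at 37C, CCF4-AM substrate was added for 2 h, and the 460/530 nm emission ratio was scored as gain-of-signal versus DMSO.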

The nature of assay [8]: TOX21_p53_BLA_p5_viability: Viability Assessment in the Tox21 HCT-116 p53 Agonism Beta-lactamase Assay, Phase 5 (AID 2283600). An outline of the steps:
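Viability is taken from cellular ATP content, measured by luciferase luminescence in the same wells after the beta-lactamase ratio read. Cells are seeded at 4000 per well and exposed to DMSO-dissolved compounds, diluted 217-fold, for 16 h.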

The target of assay [9] is Cellular tumor antigen p53 (Homo sapiens) (UniProt P04637). The experiment in a line: TOX21_p53_BLA_p4_ratio: Tox21 HCT-116 p53 Agonism Beta-lactamase Assay, Ratio, Phase 4 (AID 2283601). An outline of the steps:
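HCT116 cells carrying an inducible beta-lactamase reporter were plated at 4000 cells/well, rested 5 h, then exposed to compounds in DMSO (217-fold dilution) for 16 h at 37C. CCF4-AM substrate was loaded 2 h at room temperature; 460/530 nm emission ratio scored gain-of-signal versus DMSO.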

Where “and” joins values, the source holds several entries; their conditions need not be identical. Equal entries are not always repeated. Inconclusive results are not listed. Where a structure was tested more than once in an assay, its records may differ in their call. Calls of active or inactive are those of the source. Rule for the calls: active = hit-call score of the fitted dose curve at least 0.9, where 1 is the maximum; inconclusive = response in the unintended direction; inactive = score below 0.9.

Sequence of Cellular tumor antigen p53 (Homo sapiens) (P04637 whole entry, looked up): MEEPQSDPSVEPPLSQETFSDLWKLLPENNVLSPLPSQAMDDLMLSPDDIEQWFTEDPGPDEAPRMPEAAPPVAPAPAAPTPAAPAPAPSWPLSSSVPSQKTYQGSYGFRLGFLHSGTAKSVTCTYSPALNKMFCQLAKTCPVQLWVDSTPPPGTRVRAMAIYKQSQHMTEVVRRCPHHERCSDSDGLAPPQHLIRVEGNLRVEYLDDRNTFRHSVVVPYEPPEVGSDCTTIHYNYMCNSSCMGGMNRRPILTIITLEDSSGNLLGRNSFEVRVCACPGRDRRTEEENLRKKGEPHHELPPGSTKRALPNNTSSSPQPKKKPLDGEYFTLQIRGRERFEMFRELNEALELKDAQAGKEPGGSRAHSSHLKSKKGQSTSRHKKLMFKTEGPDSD

For the molecule `O=c1[nH]nnc2ccccc12`, the molecule was classed as inactive in [1], in assay [2], in [3], in [4], in [5] and in assay [6]. For the same molecule, the result in assay [7] and in assay [8] was inactive.
On to `Cc1cccc(C)c1[N+](=O)[O-]`, for which the molecule was called inactive in assay [1].
Regarding `CCCCCCCCCCN`, the molecule was called inactive in [1], in assay [2], in [3], in [4], in assay [5] and in [6]. Moreover, the result in assay [7], in assay [8] and in [9] was inactive.
Consider `c1ccc2c(c1)c1cccc3ccc4cccc2c4c31`, for which the call in assay [1], in assay [2], in assay [3], in [4], in [5] and in assay [7] was inactive. Also, the call in [8] and in [9] was inactive. For the same molecule, the results for the AC50 in assay [3], in assay [5] and in assay [7] were 15 µM (active), 60.5 µM (active) and 40.6 µM (active), respectively.
Consider `O=C1c2ccccc2C(=O)N1SC1CCCCC1`, for which the outcome in assay [1], in assay [2], in assay [3], in assay [5], in assay [6] and in assay [7] was inactive. Further, in assay [8], the outcome was inactive. Also, the AC50 was 61.2 µM (active) in [2]; 81.1 µM (active) in assay [3]; 47.6 µM (active) and 86.6 µM (active) in [4]; 57 µM (active) in assay [5]; 49.3 µM (active) in assay [6]; 44.8 µM (active) in [7].
As for `CCN(CC)c1ccc2c(-c3ccccc3C(=O)O)c3ccc(=[N+](CC)CC)cc-3oc2c1`, the molecule was called inactive in assay [1], in assay [2], in assay [3], in assay [4], in assay [5] and in assay [6]. Besides, the result in [7], in assay [8] and in assay [9] was inactive.
With `CC[Si](OC(C)=O)(OC(C)=O)OC(C)=O`, the result in assay [1], in assay [2], in [3], in [4], in assay [5] and in assay [6] was inactive. Besides, the outcome in assay [7] was inactive.
With `Nc1nc2ccc([N+](=O)[O-])cc2s1`, the molecule was classed as inactive in [1].
Regarding `CC(CN1c2ccccc2Sc2ccccc21)N(C)C` (configuration not stated), the outcome in assay [1], in assay [3], in assay [5] and in assay [7] was inactive. Moreover, the AC50 in [2] was 38.9 µM (active); in [3], 43.6 µM (active); in assay [7], 43.5 µM (active).
As for `Cc1ccc(O)c(C(C)(C)C)c1`, the molecule was called inactive in [1], in assay [2], in assay [3], in [4] and in [5]. In addition, the AC50 in assay [2] was 44.8 µM (active); in assay [3], 68.4 µM (active); in assay [4] it was 36.7 µM (active); in [5], 49.1 µM (active); in assay [6], 46.1 µM (active) and 52.5 µM (active); in assay [7], 60.5 µM (active) and 67.9 µM (active). For the same molecule, the AC50 in assay [9] is 72.2 µM (active) and 68.5 µM (active).
With `O=C(O)c1cccc(C(F)(F)F)c1`, the outcome in [1], in assay [2], in assay [3], in assay [4], in [5] and in assay [6] was inactive. Besides, the result in [7], in [8] and in assay [9] was inactive.
`CCCc1c(OCCCOc2ccc(OCC(=O)O)cc2)ccc(C(C)=O)c1O`: the molecule was called inactive in [1], in [4] and in assay [5]. The AC50 is 57 µM (active) in [2], 63.8 µM (active) in assay [3], 46.1 µM (active) in [6] and 66.6 µM (active) in [7].
As for `CC(C)C1CCC(O)CC1` (configuration not stated), the result in assay [1], in [2], in [3], in [4], in [6] and in [8] was inactive. Also, the outcome in [9] was inactive.
For the molecule `CCc1ccc(C=O)cc1`, the molecule was classed as inactive in assay [1], in [2], in [3], in assay [4], in assay [5] and in assay [8].
For `Nc1cc(Cl)c(O)c(Cl)c1`, the result in assay [1], in assay [2], in assay [3], in assay [4], in [5] and in assay [6] was inactive. Also, the outcome in assay [7] and in assay [9] was inactive.
`C[Si](O[Si](C)(C)C)O[Si](C)(C)C`: the call in assay [1], in assay [2], in [3], in [4], in [5] and in assay [7] was inactive. Besides, the call in assay [8] and in assay [9] was inactive.
Regarding `CCN(CC)c1ccc(C(=C2C=CC(=[N+](CC)CC)C=C2)c2ccc(S(=O)(=O)O)cc2S(=O)(=O)[O-])cc1`, the result in assay [1], in [3] and in [5] was inactive. For the same molecule, the AC50 in [2] was 26.5 µM (active); in [4], 23.1 µM (active); in assay [6] it was 46.1 µM (active); in assay [8], 36.1 µM (active).
As for `CC(=O)OCC=Cc1ccccc1`, the result in assay [1], in assay [2], in assay [3], in assay [4], in [5] and in assay [6] was inactive. The outcome in assay [9] was inactive.
For `CCCCCNCCCCC`, the molecule was classed as inactive in assay [1], in [2], in assay [3], in assay [4], in assay [5] and in [7]. Further, in [9], the outcome was inactive.
`COC(=O)OC`: the call in [1], in assay [2], in [3], in assay [4], in [5] and in assay [6] was inactive. Also, the result in assay [7], in assay [8] and in assay [9] was inactive.
Turning to `C=C(C)[C@@H]1CC[C@@H](C)C[C@@H]1O`, the outcome in assay [1], in [2], in [3], in assay [4], in assay [5] and in assay [6] was inactive. The result in assay [7], in assay [8] and in [9] was inactive.
With `NC(=O)NC1NC(=O)NC1=O` (configuration not stated), the call in [1], in assay [2], in assay [3], in [4], in [5] and in assay [6] was inactive. Moreover, the result in assay [7], in [8] and in [9] was inactive.
For the molecule `O=[N+]([O-])c1cc(C(F)(F)F)ccc1Cl`, the result in assay [1], in [2], in assay [3], in [4], in [5] and in [6] was inactive. For the same molecule, the molecule was called inactive in [8] and in assay [9].
As to `O=C(O)CCCCC1CCSS1` (configuration not stated), the molecule was classed as inactive in assay [1], in assay [2], in assay [3], in assay [4], in assay [5] and in assay [6]. Besides, the molecule was classed as inactive in [8] and in assay [9].
For `CNC(=O)Oc1ccc2c(c1)[C@]1(C)CCN(C)[C@@H]1N2C`, the molecule was classed as inactive in assay [1], in assay [2], in [3], in assay [4], in assay [5] and in [6]. For the same molecule, the result in [7] and in assay [9] was inactive.
For the molecule `CCCCCCCCCCCCCOS(=O)(=O)O`, the AC50 in [1] is 148 µM (active); in assay [2], 82.4 µM (active); in assay [3] it was 85.6 µM (active); in [6], 70.8 µM (active); in [7], 85.4 µM (active); in [9] it was 83.6 µM (active). For the same molecule, the result in [4] and in [5] was inactive.
Regarding `O=C(O)c1snc(Cl)c1Cl`, the outcome in [1], in assay [2], in assay [3], in assay [4], in assay [5] and in [6] was inactive. Further, the result in assay [7], in assay [8] and in assay [9] was inactive.
